GLP1R cytotox: qHTS of GLP-1 Receptor Inverse Agonists: Cytotox Screen; HEK293 cAMP-luciferase reporter cells, luminescence, 24 h; AID 624418, 2012; Potency, µM (highest dose often 38.3 µM), for inactives: at the top dose activity change, negative = inhibition, actives largely listed as inhibitors; actives 0.13% (n = 410,000);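 also: loss of luciferase light is scored as toxicity; % is scaled to controls: 0 for no effect and ±100 for the full control effect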
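Cells in DMEM/10% Nu serum/1% pen-strep, 1536-well format. Pre-incubated 12 h, dosed with 23 nL compound, incubated a further 24 h. Luciferase detection, 12 min at room temp, luminescence.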
TrxR1 substrate: qHTS Assay for Substrates of Mammalian Selenoprotein Thioredoxin Reductase 1 (TrxR1): qHTS; Thioredoxin reductase 1, cytoplasmic (Rattus norvegicus), O89049; purified TrxR1 substrate turnover, NADPH consumption readout; Potency, µM (doses to about 114 µM), without a hit: at the top dose activity change, negative = substrate turnover; actives 0.01% (n = 390,000); AID 588456, 2011; also: % is scaled to controls: 0 for no effect and ±100 for the full control effect; nearly all actives have a fitted effect of over 50% in size
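Rat TrxR1, dispensed at 90 nM, was prereduced with 400 uM NADPH (final) for 5 min at ~22 deg C, then incubated with compound 15 min before 400 uM selenite. A first-read NADPH fluorescence drop versus no-compound background flagged substrates.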
TrxR1 inh: qHTS Assay for Inhibitors of Mammalian Selenoprotein Thioredoxin Reductase 1 (TrxR1): qHTS; Potency, µM (series often up to 114 µM), inactives show top-dose activity change, negative = inhibition, usual class: inhibitors; actives 1% (n = 390,000); AID 588453, 2011; recombinant rTrxR1, NADPH fluorescence consumption, selenite substrate; also: % is scaled to controls: 0 for no effect and ±100 for the full control effect; nearly all actives have a fitted effect of over 65% in size
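Rat TrxR1 (90 nM in the dispensed reagent) was pre-reduced with 400 uM NADPH for 5 min at room temperature, then incubated with compound for 15 min. After 400 uM selenite was added, NADPH fluorescence (Ex 340/Em 450 nm) was followed for 8 min.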
GLP1R inv ag: qHTS of GLP-1 Receptor Inverse Agonists (Inhibition Mode); Glucagon-like peptide 1 receptor (Homo sapiens), P43220; HEK293 GLP-1R CRE-luciferase, luminescence, 24 h; GLP-1R form is constitutively active; Potency, µM (doses to about 38.3 µM), inactives show top-dose activity change, negative = inhibition, hits mostly inhibitors; actives 1.6% (n = 410,000); AID 624417, 2012; also: % is scaled to controls: 0 for no effect and ±100 for the full control effect; nearly all actives have a fitted effect of over 55% in size
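Seeding at 200 cells/uL, 12 h culture, 24 hr compound treatment, then luciferase reagent and a luminescence read; cells are HEK293 stably expressing a constitutively active GLP-1R plus cAMP-responsive luciferase.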
GLP1R ag: qHTS of GLP-1 Receptor Agonists; Glucagon-like peptide 1 receptor (Homo sapiens), P43220; HEK293 GLP-1R CRE-luciferase, luminescence, 4-6 h; cells express a hypersensitive GLP-1R form; Potency, µM (titrated, usually from 45.6 µM), without a hit: top-dose activation, actives largely listed as activators; actives 0.007% (n = 380,000); also: % of control where 0% means no effect
mIDH1 inhibitor: qHTS for Inhibitors of mutant isocitrate dehydrogenase 1 (IDH1): qHTS; IDH1-R132H enzyme, NADPH consumption, diaphorase/resazurin fluorescence; actives 0.093% (n = 390,000); Isocitrate dehydrogenase [NADP] cytoplasmic (Homo sapiens), O75874; Potency, µM (highest dose often 76.6 µM), without a hit: at the highest dose activity change, negative = inhibition, hits mostly inhibitors; also: % is scaled to controls: 0 for no effect and ±100 for the full control effect; nearly all actives have a fitted effect of over 65% in size
Target sequence (O75874 whole entry R132H, stated change not applied): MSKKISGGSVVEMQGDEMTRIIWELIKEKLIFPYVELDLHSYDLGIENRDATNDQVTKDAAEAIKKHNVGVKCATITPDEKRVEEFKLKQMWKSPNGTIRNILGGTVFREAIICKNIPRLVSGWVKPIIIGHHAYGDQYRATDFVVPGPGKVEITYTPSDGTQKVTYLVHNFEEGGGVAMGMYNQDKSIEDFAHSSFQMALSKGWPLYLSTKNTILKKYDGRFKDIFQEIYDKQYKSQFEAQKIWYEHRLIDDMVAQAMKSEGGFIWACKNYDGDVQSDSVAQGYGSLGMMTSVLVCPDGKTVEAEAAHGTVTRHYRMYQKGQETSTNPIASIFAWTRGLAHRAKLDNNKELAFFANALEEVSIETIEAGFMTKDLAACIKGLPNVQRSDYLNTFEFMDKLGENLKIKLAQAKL
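IDH1-R132H (0.5 ug/mL) preincubated 30 min with compound, then NADPH (0.016 mM) and alpha-KG (2 mM) added; 80 min at RT, pH 7.5. Remaining NADPH coupled via diaphorase/resazurin to fluorescence (540/590 nm); concentration-response curves normalized to no-enzyme control.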
* = called active by the depositor; ? = inconclusive; / = not tested or not shown; [ ] = remark or other dose. Shown are actives, neighbours in structure and some others; about 2.7% of the full set was active somewhere. Calls follow the shape of the dose curve; as a rule, active = well fitted curve in the direction sought with a large enough effect; inconclusive = small, poorly fitted or top-dose-only effect, or another doubt; inactive = no such curve, though single readings can be large; an effect the other way counts as inactive or inconclusive. Potency is read from the fitted curve at half-maximal effect.

SMILES	GLP1R cytotox	TrxR1 substrate	TrxR1 inh	GLP1R inv ag	GLP1R ag	mIDH1 inhibitor
Cc1cc(C)c2cc(C)c(SCC(=O)NCc3ccco3)nc2c1	-19%	-4%	-13%	?	-1%	?
COc1cc(OC)c(NC2c3ccccc3C(=O)N2c2cc(C)ccn2)cc1Cl (stereo unspecified)	-11%	4%[57.1 µM]	8%[57.1 µM]	6%	-2%	-6%
CC1(C)CC(NS(=O)(=O)c2ccc(F)cc2)CC(C)(C)N1	5%	-11%	-18%	-9%	1%	8%
COc1ccc(N2CCN(c3ncnc4scc(-c5ccc(F)cc5)c34)CC2)cc1	-11%	-3%	4%	?	1%	6%
O=C(NNc1ccc(Cl)cc1)C1CCC1	-12%	1%[57.1 µM]	3%[57.1 µM]	?	-7%	6%
COc1ccc(C(C(=O)NC2CCCCC2)N(C(=O)CCl)c2ccc(C)cc2)cc1 (stereo unspecified)	-26%	2%	-5%	0%	-23%	-2%
COc1cc(CNCCc2ccccc2)cc(Br)c1OCC(=O)Nc1ccccc1C	?	1%	19%	7.9µM*	-1%	10%
COc1ccc2nc3c(cc2c1)c(NC(=O)c1cccs1)nn3CC(C)C	156%	18%[57.1 µM]	-2%[57.1 µM]	8.9µM*	-22%	0%
O=C(/C=C/c1ccco1)N(Cc1cccc(F)c1)C1CCS(=O)(=O)C1 (stereo unspecified)	-1%	-4%	35µM*	-20%	7%	-10%
O=C(c1ccccc1Br)N(Cc1ccccc1)c1ccccc1	3%	-8%	5%	8.9µM*	15%	-2%
COc1ccccc1C(CNC(=O)c1ccc(-c2ccccc2Cl)o1)N1CCCC1 (stereo unspecified)	?	4%	0%	4.5µM*	21%	0%
CCCCOc1c(Br)cc(/C=C2\N=C(C)OC2=O)cc1OCC	10%	1%	40µM*	0%	-1%	?
O=C1c2ccccc2CCCC12N=NCC2c1cccc2ccccc12 (stereo unspecified)	13%	-4%	-2%	7.1µM*	0%	1%
Fc1ccc(C(c2nnnn2Cc2cccs2)N2CCN(c3ccccc3)CC2)cc1 (stereo unspecified)	4%	4%[57.1 µM]	18%[57.1 µM]	7.9µM*	-7%	0%
CC(C)(C)c1ccc(C(=O)N2CCC(=O)N(C(COCc3ccccc3)Cc3ccccc3)CC2)cc1 (stereo unspecified)	?	-11%[57.1 µM]	12%[57.1 µM]	?	7%	10%
NC(N)=N/N=C/c1ccc(OS(=O)(=O)c2ccccc2)cc1	?	-2%	14%	6.3µM*	-5%	2%
COc1ccccc1C(=O)NNC(=O)c1cccc(F)c1	1%	7%[57.1 µM]	8%[57.1 µM]	8.9µM*	-2%	-4%
O=[N+]([O-])C(/C=C(\Cl)[N+](=O)[O-])=C1N(Cc2ccc(Cl)nc2)CCN1Cc1ccc(Cl)nc1	-27%	-10%	1.8µM*	9%	17%	13%
O=C(c1cccc2ccccc12)N1CCN(Cc2ccccc2F)CC1	-5%	-2%	19%	?	-6%	-4%
COc1ccc(OC)c(-c2noc(N3CCN(c4ccc(C(C)=O)cc4)CC3)n2)c1	3%	0%	4%	10%	3%	7%
CCCCCOC(=O)Nc1nc(=O)n(C2O[C@H](C)[C@@H](O)[C@@H]2O)cc1F (stereo partly specified)	/	/	/	/	0%	/
CCOC(=O)c1sc2nc(CC(=O)OC)nc(NCCN3CCOCC3)c2c1C	1%	17%	?	9%	14%	10%
COc1ccc(-c2noc(CNC(=O)COc3cccc(C)c3C)n2)cc1	1%	-2%	22%	?	/	8%
Brc1ccc(C2Nc3cccc4cccc(c34)N2)s1	?	-4%	5µM*	11%	-1%	2%
COc1cc(NC(=O)c2ccc(Cl)cc2)c(OC)cc1NC(=O)CN1CCOCC1	-1%	4%	8%	-2%	-13%	1%
SMILES	GLP1R cytotox	TrxR1 substrate	TrxR1 inh	GLP1R inv ag	GLP1R ag	mIDH1 inhibitor
CN(C)c1ccc(/C=C/c2c([N+](=O)[O-])c(=O)n(C)c(=O)n2C)cc1	-23%	-6%	-6%	-12%	-1%	-12%
Cc1cccc(Nc2nc(Nc3cccc(C)c3)nc(N3CCOCC3)n2)c1	1%	5%	11%	4.5µM*	/	-15%
Cc1ccc(Cc2nc3ccccc3nc2SCC(=O)N2CCCCC2)cc1	-1%	-4%[57.1 µM]	6%[57.1 µM]	?	/	7%
CC(=O)OCC(NC(=O)C(CCCCNC(=O)OCc1ccccc1)NC(=O)OC(C)(C)C)C1OC(n2cc(C)c(=O)[nH]c2=O)C(OC(C)=O)C1OC(C)=O (stereo unspecified)	/	-3%	12%	/	/	/
COc1ccccc1CNC(=O)c1cnc2sc(N3CCOCC3)nn2c1=O	-1%	25%[57.1 µM]	2%[57.1 µM]	10%	/	-5%
CCCCCCn1c(=O)n2n(c1=O)[C@@H]1CN(S(=O)(=O)c3ccc(C)cc3)C[C@]1(O)[C@@H](OC(=O)NCc1ccccc1)C2	-17%	/	/	11µM*	-3%	12%
COc1ccc(C2=CC3=C(Br)C(=O)C(C)(OC(=O)c4ccco4)C(=O)C3=CO2)cc1 (stereo unspecified)	-41%	-2%	50µM*	8%	-11%	-12%
CC(C)N(C(=O)c1nn(C)c2c1CSc1ccccc1-2)C1CCCCC1	-12%	7%[57.1 µM]	17%[57.1 µM]	10µM*	7%	-3%
O=C(CSc1nnc(Cc2cccs2)n1Cc1ccco1)Nc1cccc(Cl)c1	-13%	6%	25µM*	?	4%	0%
O=C(O)c1ccc2nc(-c3cc4cc(Cl)ccc4oc3=O)[nH]c2c1	68%	-5%[57.1 µM]	1%[57.1 µM]	29%	/	4%
COc1cc(C(=O)NCCOc2cc(C)ccc2C(C)C)cc(OC)c1OC	-12%	-3%	7%	3.5µM*	26%	5%
CCCCCCCCCCCCCCCC[n+]1ccc(CC(O)c2c(C)[nH]c3ccccc23)c2ccccc21 (stereo unspecified)	/	4%	-10%	/	/	/

Screens from PubChem BioAssay.
